Measured values published in ChEMBL document CHEMBL3433997, “St. Jude Leishmania screening dataset” (2016).

Experiments:
Type in all cases: functional
[1] = biological target: Solute carrier family 2, facilitated glucose transporter member 1 (Homo sapiens) (UniProt P11166); assay: ST_JUDE_LEISH: Cytotoxicity at 2uM final concentration against transgenic Leishmania Mexicana promastigotes LmGLUT1 that are glucose transport deficient and complemented with the human glucose transporter GLUT1. Activity is measured by DNA content using SYBR green in vitro
Chain of Solute carrier family 2, facilitated glucose transporter member 1 (Homo sapiens) (P11166 whole entry): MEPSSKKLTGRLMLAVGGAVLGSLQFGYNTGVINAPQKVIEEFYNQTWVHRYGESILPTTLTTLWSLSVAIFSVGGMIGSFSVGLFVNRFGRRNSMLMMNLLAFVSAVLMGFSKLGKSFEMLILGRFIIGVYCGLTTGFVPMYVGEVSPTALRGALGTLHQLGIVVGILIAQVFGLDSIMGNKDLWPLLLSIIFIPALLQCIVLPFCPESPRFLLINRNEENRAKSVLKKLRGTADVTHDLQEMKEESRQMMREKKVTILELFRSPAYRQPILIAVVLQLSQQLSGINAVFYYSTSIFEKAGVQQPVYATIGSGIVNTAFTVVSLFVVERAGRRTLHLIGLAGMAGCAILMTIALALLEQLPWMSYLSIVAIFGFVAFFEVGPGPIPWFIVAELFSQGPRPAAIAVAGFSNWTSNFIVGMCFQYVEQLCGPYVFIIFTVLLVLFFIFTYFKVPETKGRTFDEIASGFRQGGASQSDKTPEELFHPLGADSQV

[2] = biological target: Hexose transporter 1 (Plasmodium falciparum) (UniProt O97467); assay: ST_JUDE_LEISH: Cytotoxicity at 2uM final concentration against transgenic Leishmania Mexicana promastigotes LmPfHT that are glucose transport deficient and complemented with the Plasmodium falciparum hexose transporter. Activity is measured by DNA content using SYBR green in vitro
[3] = biological target: Glucose transporter (Leishmania mexicana) (UniProt O61059); assay: ST_JUDE_LEISH: Cytotoxicity at 2uM final concentration against transgenic Leishmania Mexicana promastigotes LmGT2 that are glucose transport deficient and complemented with the L. Mexicana glucose transporter 2. Activity is measured by DNA content using SYBR green in vitro

Row | SMILES | inhibition [1] [%] | inhibition [2] [%] | inhibition [3] [%]
1 | Cn1c(NC(=O)c2ccc(CNC(=O)c3ccc(O)c(-c4ccc(Cl)c(Cl)c4)c3)cc2)nc2ccccc21 | 4.29 | 3.37 | 3.29
2 | Cn1cc(CN2CCCC(COC(c3ccccc3)c3ccccc3)C2)cn1 (stereo unspecified) | 1.48 | 2.93 | 2.57
3 | O=C(COc1ccc(Cl)c(Cl)c1)NCCCCCN1CCCN(C(=O)Nc2cc(Cl)cc(Cl)c2)CC1 | 5.88 | -0.58 | 6.4
4 | O=C(Nc1ccc(-c2nc3ccccc3[nH]2)cc1)c1ccc(-c2cccc([N+](=O)[O-])c2)o1 | -1.84 | -0.42 | -3.21
5 | COc1cccc(Cn2ccc3c4c(N)nc(N)nc4ccc32)c1 | 94.3 | 96 | 85.1
6 | O=C(c1ccccc1F)N(Cc1ccc(Cl)cc1)c1ccccn1 | 6.82 | 7.84 | 9.29
7 | Cc1cccc2nc(-c3cccc(-c4ccc(NC(=O)NC(C)C)cc4)c3)[nH]c12 | 0 | 2.42 | -0.9
8 | O=C(NC(NC(=S)Nc1ccc([N+](=O)[O-])cc1)C(Cl)(Cl)Cl)c1cccc(Cl)c1 (stereo unspecified) | -0.29 | -1.54 | -0.06
9 | CN(C)CCNCc1ccc(-c2ccc3c(Nc4ccc(Oc5ccccc5)cc4)ccnc3c2)o1 | -1.6 | -1.01 | -0.02
10 | Cc1cccc2nc(-c3ccc(-c4ccc(CN5CCC(CCN6CCCCC6)CC5)cc4)cc3)[nH]c12 | 8.93 | 7.95 | -1.41
11 | CCOC(=O)CN(c1ccc(Br)cc1OCCOc1cc(Br)ccc1N(CC(=O)OCC)C(C)C(=O)OCC)C(C)C(=O)OCC (stereo unspecified) | 1.16 | -0.2 | 1.37
12 | Oc1ccc2ccccc2c1C=NNc1nc(=Nc2ccccc2)[nH]c(=Nc2ccccc2)[nH]1 | 3.37 | 3.44 | 2.92
13 | O=C(Nc1ccc([N+](=O)[O-])cc1Cl)c1cc2ccccc2cc1O | 0.6 | 1.59 | 1.3
14 | COc1ccc2c(NN=Cc3cccc(Cl)c3)ccnc2c1 | 0.29 | 0.23 | -0.9
15 | Cc1ccc(C2CCN(CCCCNC(=O)c3ccc(NC(=O)c4ccc(Cl)cc4)cc3)CC2)c(C)c1 | -0.93 | -0.75 | -0.85
16 | CC(C)CCNCc1ccc(OCc2cccc(C(=O)Nc3ccccc3)c2)c(I)c1 | 3.34 | 3.14 | 1.47

Row | SMILES | inhibition [1] [%] | inhibition [2] [%] | inhibition [3] [%]
17 | Cc1ccccc1C1CCN(C2CCC(NC(=O)/C=C/c3cc(C(F)(F)F)ccc3F)CC2)CC1 (stereo unspecified) | 2.67 | 2.98 | 3.34
18 | Cc1cc(O)c2c3c1C(=O)C=C1C3c3c(c(O)cc(O)c3C(=O)C1(C)C)C2=O (stereo unspecified) | -4.69 | -5.26 | -3.43
19 | O=C(/C=C/c1ccc([N+](=O)[O-])cc1)N1CCC(NS(=O)(=O)c2ccc(Br)cc2)CC1 | -0.08 | 1.13 | 1.17
20 | Nc1c2c(nc3ccccc13)C(=Cc1ccc(O)cc1)CCC2 | 5.91 | 8.35 | 2.9
21 | CNc1ccc(CNCc2cccc(-c3ccc(-c4nc5cc(C(F)(F)F)ccc5[nH]4)cc3)c2)cc1 | -1.26 | 1.48 | 1.39
22 | O=C(Nc1cccc(OCCN2CCCC2)c1)Nc1ccc(Cl)c(Cl)c1 | 1.92 | 2.15 | 4.58
23 | O=C(NCCc1ccccc1)N(Cc1cccc(-c2ccc(CNCc3ccc4c(c3)OCO4)cc2)c1)C1CCN(Cc2ccccc2)CC1 | 1.17 | 2.76 | 1.29
24 | CS(=O)(=O)CCNCc1ccc(-c2ccc3c(Nc4ccc(Cl)cc4F)ccnc3c2)o1 | 2.59 | 3.39 | 4.36
25 | O=C(Nc1ccc(Cl)cc1)Nc1cccc(-c2cccc(-c3nc4ccccc4[nH]3)c2)c1 | 1.17 | 0.33 | -0.65
26 | O=C(c1ccc(-c2ccc(-c3nc4cc(C(F)(F)F)ccc4[nH]3)s2)cc1)N1CCN(CCc2ccccc2)CC1 | 5.29 | 3.93 | 4.62
27 | Cc1[nH]c(C)c(-c2ccc(OCc3cc(F)cc(F)c3)nc2)c(=O)c1Cl | 5.4 | 4.58 | 2.08
28 | Cc1ccc(NC(=O)c2cc([N+](=O)[O-])ccc2NCc2cccnc2)cc1Cl | 1.5 | 0.38 | 2.63
29 | CCCc1ccccc1Nc1nc(C)cc(N(CC)CCCN2CCCCC2)n1 | 5.33 | 5.19 | 5.53
30 | O=[N+]([O-])c1cccc(C(Nc2ccccn2)c2ccc3cccnc3c2O)c1 (stereo unspecified) | 4.63 | 5.86 | 4.17
31 | O=C(NCCCc1ccccc1)c1csc(C2CCCN(C(=O)c3ccc(O)c(-c4ccccc4)c3)C2)n1 (stereo unspecified) | 2.11 | 0.46 | -4.23
32 | COc1ccc2nccc([C@@H](O)CN3CCC(NC(=O)c4cccc(C(=O)c5ccccc5)c4)CC3)c2c1 | -1.15 | 0.28 | 0.47
